Assay results published in PubChem BioAssay (NCI).
The panel holds about 83,000 compounds, 20% with a hit somewhere; the sample as a whole holds those more often.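 Values shown are percent growth following 48 h exposure of cells in 96-well plates to a single concentration of compound; below 10 was considered active.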 The source made the active and inactive calls.

Assays:
Experiment in all cases: NCI-60 one-dose screen, 48 h (100 = growth as untreated, 0 = no growth, -100 = all killed)
NCI-H23 lung = conditions: 10 µM unless noted
786-0 renal = conditions: 10 µM unless noted
DU-145 prostate = conditions: 10 µM unless noted
MDA-MB-231 breast = conditions: 10 µM unless noted
SF-268 CNS = conditions: 10 µM unless noted
SF-539 CNS = conditions: 10 µM unless noted
M14 melanoma = conditions: 10 µM unless noted
HCT-15 colon = conditions: 10 µM
UACC-62 melanoma = conditions: 10 µM unless noted
LOX IMVI melanoma = conditions: 10 µM unless noted
SK-MEL-28 melanoma = conditions: 10 µM unless noted
ACHN renal = conditions: 10 µM unless noted
OVCAR-5 ovarian = conditions: 10 µM unless noted
OVCAR-3 ovarian = conditions: 10 µM unless noted
NCI/ADR-RES ovarian = conditions: 10 µM unless noted
T-47D breast = conditions: 10 µM unless noted
MDA-MB-435 melanoma = conditions: 10 µM unless noted
SW-620 colon = conditions: 10 µM unless noted
MCF7 breast = conditions: 10 µM unless noted
KM12 colon = conditions: 10 µM unless noted

Measured: growth

COc1c(O)c2c3c(c1OC)-c1ccccc1CC3N(C)CC2 (stereo unspecified)
inactive: NCI-H23 lung 102% | 786-0 renal 100% | DU-145 prostate 116% | MDA-MB-231 breast 96.3% | SF-268 CNS 101% | SF-539 CNS 107% | M14 melanoma 93.3% | HCT-15 colon 105% | UACC-62 melanoma 94.9% | LOX IMVI melanoma 99.3% | SK-MEL-28 melanoma 117% | ACHN renal 105% | OVCAR-5 ovarian 109% | OVCAR-3 ovarian 109% | NCI/ADR-RES ovarian 99.7% | T-47D breast 100% | MDA-MB-435 melanoma 104% | SW-620 colon 117% | MCF7 breast 100% | KM12 colon 100%

CCC(C)(C)O
inactive: NCI-H23 lung 111% | 786-0 renal 114% | DU-145 prostate 115% | MDA-MB-231 breast 97.4% | SF-268 CNS 99.1% | SF-539 CNS 108% | M14 melanoma 107% | HCT-15 colon 99.9% | UACC-62 melanoma 98.5% | LOX IMVI melanoma 108% | SK-MEL-28 melanoma 108% | ACHN renal 103% | OVCAR-5 ovarian 90.1% | OVCAR-3 ovarian 111% | NCI/ADR-RES ovarian 110% | T-47D breast 107% | MDA-MB-435 melanoma 92.3% | SW-620 colon 99.9% | MCF7 breast 97.6% | KM12 colon 105%

O=C(N/N=C/c1ccc([N+](=O)[O-])o1)c1cc([N+](=O)[O-])cc([N+](=O)[O-])c1O
inactive: NCI-H23 lung 94.1% | 786-0 renal 106% | DU-145 prostate 111% | MDA-MB-231 breast 93.5% | SF-268 CNS 101% | SF-539 CNS 112% | M14 melanoma 102% | HCT-15 colon 93.3% | UACC-62 melanoma 88.9% | LOX IMVI melanoma 84.5% | SK-MEL-28 melanoma 113% | ACHN renal 90.6% | OVCAR-5 ovarian 114% | OVCAR-3 ovarian 113% | NCI/ADR-RES ovarian 89.1% | T-47D breast 93.5% | MDA-MB-435 melanoma 98.3% | SW-620 colon 102% | MCF7 breast 84.6% | KM12 colon 99.7%

N#CC(C#N)=Cc1ccc2ccccc2c1
inactive: NCI-H23 lung 100% | 786-0 renal 104% | DU-145 prostate 109% | MDA-MB-231 breast 106% | SF-268 CNS 116% | SF-539 CNS 107% | M14 melanoma 104% | HCT-15 colon 111% | UACC-62 melanoma 115% | LOX IMVI melanoma 84% | SK-MEL-28 melanoma 113% | ACHN renal 107% | OVCAR-5 ovarian 106% | OVCAR-3 ovarian 117% | NCI/ADR-RES ovarian 108% | T-47D breast 110% | MDA-MB-435 melanoma 114% | MCF7 breast 103%

CCCCn1cc(C(=O)/C(C#N)=C/c2cc3ccccc3nc2Cl)c2cc(OC)ccc21
inactive: NCI-H23 lung 92.8% | 786-0 renal 97% | DU-145 prostate 104% | MDA-MB-231 breast 87.8% | SF-268 CNS 83.1% | SF-539 CNS 89% | HCT-15 colon 94.3% | UACC-62 melanoma 81.4% | LOX IMVI melanoma 74% | SK-MEL-28 melanoma 107% | ACHN renal 79% | OVCAR-5 ovarian 102% | OVCAR-3 ovarian 78.6% | NCI/ADR-RES ovarian 91.7% | T-47D breast 80.4% | MDA-MB-435 melanoma 101% | SW-620 colon 44.7% | MCF7 breast 72% | KM12 colon 94.5%

Cc1nnc([S-])s1.[Au+].c1ccc([PH+](c2ccccc2)c2ccccc2)cc1
active: 786-0 renal -29.7% | MDA-MB-231 breast 4.44% | SF-268 CNS 7.17% | SF-539 CNS -22.9% | M14 melanoma -2.48% | HCT-15 colon -76% | UACC-62 melanoma -31% | LOX IMVI melanoma -60.6% | SK-MEL-28 melanoma -55.7% | ACHN renal -89.4% | OVCAR-3 ovarian -96.3% | T-47D breast -40.2% | MDA-MB-435 melanoma 5.65% | SW-620 colon -70.6% | MCF7 breast -64.1%
inactive: NCI-H23 lung 12.2% | DU-145 prostate 18.6% | OVCAR-5 ovarian 63.6% | NCI/ADR-RES ovarian 63.4% | KM12 colon 49.1%

CC[C@@H](C)/C=C(C)/C=C/C(=O)c1c(O)c(-c2ccc(O)cc2)cn(O)c1=O
active: 786-0 renal 0.309% | SF-268 CNS -0.607% | SF-539 CNS 5.1% | M14 melanoma -1.25% | UACC-62 melanoma -31.6% | LOX IMVI melanoma 3.82% | ACHN renal 0.29% | NCI/ADR-RES ovarian 1.53%
inactive: NCI-H23 lung 19.6% | DU-145 prostate 15.5% | HCT-15 colon 30.7% | SK-MEL-28 melanoma 34.7% | OVCAR-3 ovarian 25.7% | T-47D breast 15.8% | MDA-MB-435 melanoma 24.1% | SW-620 colon 20.2% | MCF7 breast 15.4% | KM12 colon 23.5%

COc1cc(C2CC(=O)Nc3nc(N)[se]c32)cc(OC)c1OC (stereo unspecified)
inactive: NCI-H23 lung 102% | 786-0 renal 114% | DU-145 prostate 101% | MDA-MB-231 breast 101% | SF-268 CNS 101% | SF-539 CNS 101% | M14 melanoma 115% | HCT-15 colon 109% | UACC-62 melanoma 117% | LOX IMVI melanoma 105% | SK-MEL-28 melanoma 111% | ACHN renal 103% | OVCAR-5 ovarian 93.4% | OVCAR-3 ovarian 101% | NCI/ADR-RES ovarian 107% | T-47D breast 74.5% | MDA-MB-435 melanoma 105% | SW-620 colon 109% | MCF7 breast 98.6% | KM12 colon 56.7%

CC(=O)[O][Hg][CH2]C1(C)COC(C)([CH2][Hg][O]C(C)=O)CO1 (stereo unspecified)
inactive: NCI-H23 lung 65.4% | 786-0 renal 79% | MDA-MB-231 breast 42.8% | SF-268 CNS 88.2% | M14 melanoma 39% | UACC-62 melanoma 95.8% | SK-MEL-28 melanoma 18.3% | ACHN renal 63.1% | OVCAR-5 ovarian 114% | NCI/ADR-RES ovarian 94.9%
active: SF-539 CNS -87.2% | HCT-15 colon -94% | LOX IMVI melanoma -98.4% | OVCAR-3 ovarian -100% | T-47D breast 4.43% | MDA-MB-435 melanoma -2.3% | SW-620 colon -92.3% | MCF7 breast -81.1%

C[C@]12C[C@H](O)[C@H]3[C@@H](CCC4=CC(=O)CC[C@@]43C)[C@@H]1CC[C@@H]2O
inactive: NCI-H23 lung 103% | 786-0 renal 107% | DU-145 prostate 112% | MDA-MB-231 breast 103% | SF-268 CNS 105% | SF-539 CNS 99% | M14 melanoma 98.4% | HCT-15 colon 100% | UACC-62 melanoma 98.5% | LOX IMVI melanoma 96% | SK-MEL-28 melanoma 106% | ACHN renal 101% | OVCAR-5 ovarian 105% | OVCAR-3 ovarian 112% | NCI/ADR-RES ovarian 104% | T-47D breast 105% | MDA-MB-435 melanoma 101% | SW-620 colon 107% | MCF7 breast 103% | KM12 colon 105%

CC(=O)O[C@H]1C[C@H](O[C@H]2[C@@H](O)C[C@H](O[C@H]3[C@@H](O)C[C@H](O[C@H]4CC[C@@]5(C)C(CCC6C5C[C@@H](O)[C@]5(C)[C@@H](C7=CC(=O)OC7)CC[C@]65O)C4)O[C@@H]3C)O[C@@H]2C)O[C@H](C)[C@H]1O[C@@H]1O[C@H](CO)[C@@H](O)[C@H](O)[C@H]1O (stereo partly specified)
active: NCI-H23 lung -64.1% | 786-0 renal -91.2% | DU-145 prostate -100% | MDA-MB-231 breast -46.2% | SF-268 CNS -100% | SF-539 CNS -88% | M14 melanoma -77% | HCT-15 colon -79.1% | UACC-62 melanoma -94.3% | LOX IMVI melanoma -97.4% | SK-MEL-28 melanoma -70.5% | ACHN renal -59.1% | OVCAR-5 ovarian -86.1% | OVCAR-3 ovarian -100% | NCI/ADR-RES ovarian -69.5% | T-47D breast -19% | MDA-MB-435 melanoma -97.9% | SW-620 colon -90.5% | MCF7 breast -53% | KM12 colon -100%

Nc1ccc(N)c2c1Oc1ccccc1O2
inactive: NCI-H23 lung 85.7% | 786-0 renal 93.2% | DU-145 prostate 94.3% | MDA-MB-231 breast 78.5% | SF-268 CNS 105% | SF-539 CNS 89.1% | M14 melanoma 101% | HCT-15 colon 105% | UACC-62 melanoma 98.6% | LOX IMVI melanoma 90.3% | SK-MEL-28 melanoma 108% | ACHN renal 94.7% | OVCAR-5 ovarian 89% | OVCAR-3 ovarian 99% | NCI/ADR-RES ovarian 94.9% | T-47D breast 98.1% | MDA-MB-435 melanoma 109% | SW-620 colon 102% | MCF7 breast 98% | KM12 colon 97.3%

C#CC1(O)CCC2(C)C(CCC3C4CCC(=O)C4(C)CCC32)C1 (stereo unspecified)
inactive: NCI-H23 lung 97.3% | 786-0 renal 97.4% | DU-145 prostate 109% | MDA-MB-231 breast 101% | SF-268 CNS 97.9% | SF-539 CNS 97.2% | M14 melanoma 102% | HCT-15 colon 97.5% | UACC-62 melanoma 88.7% | LOX IMVI melanoma 96.6% | SK-MEL-28 melanoma 105% | ACHN renal 97.8% | OVCAR-5 ovarian 99.8% | OVCAR-3 ovarian 109% | NCI/ADR-RES ovarian 96.4% | T-47D breast 96.1% | MDA-MB-435 melanoma 101% | SW-620 colon 103% | MCF7 breast 104% | KM12 colon 102%

c1ccc([As]=[As]c2ccccc2)cc1 (stereo unspecified)
active: NCI-H23 lung -37.2% | 786-0 renal -90.4% | DU-145 prostate -6.06% | MDA-MB-231 breast -60.9% | SF-268 CNS -39.8% | SF-539 CNS -66.8% | M14 melanoma -30.2% | HCT-15 colon -86.2% | UACC-62 melanoma -76.4% | LOX IMVI melanoma -74.5% | SK-MEL-28 melanoma -25.5% | ACHN renal -99.1% | OVCAR-5 ovarian -7.9% | OVCAR-3 ovarian -93% | NCI/ADR-RES ovarian 9.34% | T-47D breast -73.1% | MDA-MB-435 melanoma -37.6% | SW-620 colon -68.1% | MCF7 breast -76.2% | KM12 colon 9.67%

O=C(CCF)c1ccc(O)cc1
inactive: NCI-H23 lung 94% | 786-0 renal 103% | DU-145 prostate 105% | MDA-MB-231 breast 113% | SF-539 CNS 103% | M14 melanoma 106% | HCT-15 colon 102% | UACC-62 melanoma 106% | LOX IMVI melanoma 95% | SK-MEL-28 melanoma 113% | ACHN renal 106% | OVCAR-5 ovarian 96.7% | OVCAR-3 ovarian 109% | NCI/ADR-RES ovarian 105% | T-47D breast 102% | MDA-MB-435 melanoma 104% | MCF7 breast 101% | KM12 colon 106%

Cc1cc(NC(=O)/C=C/c2ccc([N+](=O)[O-])cc2)ccc1S(=O)(=O)F
inactive: NCI-H23 lung 109% | 786-0 renal 89.1% | DU-145 prostate 103% | MDA-MB-231 breast 99.6% | SF-268 CNS 109% | SF-539 CNS 112% | M14 melanoma 112% | HCT-15 colon 98.2% | UACC-62 melanoma 98.2% | LOX IMVI melanoma 102% | SK-MEL-28 melanoma 110% | ACHN renal 105% | OVCAR-5 ovarian 113% | OVCAR-3 ovarian 122% | NCI/ADR-RES ovarian 106% | T-47D breast 87.6% | MDA-MB-435 melanoma 99.7% | SW-620 colon 110% | MCF7 breast 91.8% | KM12 colon 97%
